Laboratory results taken from the supplement of paper PMC9950053.
Where a name gives a salt, the structure may show the parent alone.

Legend:
Conditions in all cases: 10 µM; exposure time: 3 h pre-incubation + 3 h imaging
[1] = system: Danio rerio larvae (5 dpf); assay: 1-h baseline activity (% time moving, periods 1-6) minus DMSO control (percentage points); higher = more locomotor activity than DMSO larvae
Summary of the method: (§1)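 Wild-type 5 dpf zebrafish larvae were exposed to compounds at 10 µM final for 3 h before and 3 h during imaging at 28.5 °C. Larvae were imaged every 6 s and tracked by Z-LaP Tracker. Detections below 0.5 probability and larvae moving under 1% of the time were excluded. Each behavioural measure is the group mean (n = 48) minus the DMSO control mean (n = 844), in percentage points.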

[2] = system: Danio rerio larvae (5 dpf); assay: excitability (activity period 17 minus period 16, 1-s interval sound) minus DMSO control (percentage points); higher = more acoustic excitability than DMSO larvae
Summary of the method: as §1

[3] = system: Danio rerio larvae (5 dpf); assay: combined optomotor response (time in upper well half, down vs up moving lines, periods 7-14) minus DMSO control (percentage points); higher = stronger optomotor response than DMSO larvae
[4] = system: Danio rerio larvae (5 dpf); assay: habituation (activity change first vs second 5 min of 1-s interval sound, period 17) minus DMSO control (percentage points); higher = larger habituation measure than DMSO larvae
Summary of the method: as §1

## Cn1nnc2c(C(N)=O)ncn2c1=O [Temozolomide]
[1]
  1-h baseline activity: 5.97
[2]
  excitability: 0.618
[3]
  combined optomotor response: 5.41

## COc1ccc(C[C@@H](C)NC[C@H](O)c2ccc(O)c(NC=O)c2)cc1 [Arformoterol tartrate]
[1]
  1-h baseline activity: 41.7
[3]
  combined optomotor response: -7.68

## Cc1cc(C2CCCCC2)n(O)c(=O)c1 [Ciclopirox]
[1]
  1-h baseline activity: -1.84
[3]
  combined optomotor response: 5.45

## CCCc1nc2c(C)cc(-c3nc4ccccc4n3C)cc2n1Cc1ccc(-c2ccccc2C(=O)O)cc1 [Telmisartan]
[1]
  1-h baseline activity: -7.8
[4]
  habituation: -1.73
[3]
  combined optomotor response: 2.86

## CC(C)C(=O)OCC(=O)[C@@]12O[C@H](C3CCCCC3)O[C@@H]1C[C@H]1[C@@H]3CCC4=CC(=O)C=C[C@]4(C)[C@H]3[C@@H](O)C[C@@]12C [Ciclesonide]
[2]
  excitability: 6.47
[3]
  combined optomotor response: 1.14

## NC(=O)N1c2ccccc2C=Cc2ccccc21 [Carbamazepine]
[4]
  habituation: 2.97

## Nc1cc(N2CCCCC2)nc(N)[n+]1[O-] [Minoxidil]
[4]
  habituation: 7.65
